We go through four compounds from PubChem BioAssay.

The source made the active and inactive calls.

The target of assay [1] is Albumin (Bos taurus) (UniProt P02769). The assay can be described thus: bovine serum albumin binders on microarray, profiling panel, artefact control for SMM control protein annotation, biochemical, small-molecule microarray, Alexa647 label, 635/667 nm fluorescence (AID 1118).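 Note: score merges 667 nm emission intensity and signal-to-noise per printed compound spot.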 Particulars: BSA-A647 binding, fluorescence 635 nm, higher = more signal.
Sequence of Albumin (Bos taurus) (P02769 whole entry, looked up): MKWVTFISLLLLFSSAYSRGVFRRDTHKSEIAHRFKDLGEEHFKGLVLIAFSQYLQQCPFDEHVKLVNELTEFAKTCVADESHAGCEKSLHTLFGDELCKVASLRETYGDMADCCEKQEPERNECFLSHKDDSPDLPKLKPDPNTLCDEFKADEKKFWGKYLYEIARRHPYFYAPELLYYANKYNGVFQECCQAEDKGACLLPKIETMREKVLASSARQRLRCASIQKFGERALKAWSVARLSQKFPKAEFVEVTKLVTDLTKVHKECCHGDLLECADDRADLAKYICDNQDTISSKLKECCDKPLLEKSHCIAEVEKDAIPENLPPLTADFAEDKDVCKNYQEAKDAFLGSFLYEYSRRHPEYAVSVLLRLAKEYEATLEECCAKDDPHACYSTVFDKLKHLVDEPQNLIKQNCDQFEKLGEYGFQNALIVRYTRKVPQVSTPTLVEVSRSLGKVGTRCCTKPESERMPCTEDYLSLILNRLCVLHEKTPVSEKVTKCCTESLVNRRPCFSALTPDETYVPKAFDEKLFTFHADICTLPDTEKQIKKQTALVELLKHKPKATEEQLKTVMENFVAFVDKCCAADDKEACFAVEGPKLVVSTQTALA
A short description of assay [2]: small-molecule microarray binders of probe aXIP, primary screen, biochemical, NeuroSMM set, 635/667 nm fluorescence (AID 1119).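 Note: probe is the protein aXip251-270 applied at 1 µg/mL to compound-printed slides; binding of probe to printed compounds measured as 667 nm fluorescence plus signal to noise.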 Particulars: higher = more signal, called active from +8 up or from −8 down.
The nature of assay [3]: small-molecule binders of probe aNOTCH3, primary screen, biochemical, small-molecule microarray, 635/667 nm fluorescence (AID 1120).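 Note: probe is a biotin-tagged antibody raised against NOTCH3 rather than NOTCH3 protein; score merges spot fluorescence near 667 nm with spot signal to noise.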 Particulars: higher = more signal.
Assay [4] is described as follows: small-molecule binders of probe aNOTCH2, primary screen, biochemical, small-molecule microarray, 635/667 nm fluorescence (AID 1121).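 Note: score merges feature fluorescence read at 667 nm with its signal to noise.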 Particulars: higher = more signal.
Assay [5] has as its target Carbonic anhydrase 2 (Homo sapiens) (UniProt P00918). In words: CAII small-molecule binders, profiling panel, biochemical, small-molecule microarray, Alexa647-labelled CAII (AID 1122). Particulars: CAII-A647 binding fluorescence, higher = more signal.
A short description of assay [6]: COS7 lysate on small-molecule microarray, probe aHis, 635 nm (AID 1123).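 Note: z-score combines 667nm fluorescence intensity with signal-to-noise per printed compound spot.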 Particulars: COS7 cell lysate, fluorescence, higher = more signal.
Assay [7] can be described thus: compound binding in COS7 lysate, probe aLAP1, primary screen, cell lysate, small-molecule microarray (AID 1124).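 Note: lysate comes from COS7 cells expressing LAP1 and is applied at 0.3 µg/mL; score merges spot fluorescence near 667 nm with signal-to-noise over triplicate slides.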 Particulars: probe aLAP1, fluorescence, higher = more signal.
Assay [8] concerns Sam68 (KHDRBS1). In words: Sam68 small-molecule binders, primary screen, biochemical, small-molecule microarray, 635 nm fluorescence (AID 1125).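 Note: score merges 667 nm channel intensity with signal to noise over triplicate slides.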 Particulars: small-molecule microarray binding, higher = more signal.
For assay [9], the system named is Chordin-like protein 2 (CHRDL2). In words: CHRDL2 small-molecule binders, primary screen, biochemical, small-molecule microarray, 635 nm fluorescence (AID 1126).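 Note: printed compound slides probed with Chrdl2 protein at 4 µg/mL for 1 h at 4 C; score merges 667 nm emission intensity with signal to noise over three replicate slides.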 Particulars: small-molecule microarray binding, fluorescence 635 nm; higher = more signal.
Assay [10] addresses Concanavalin-A (Canavalia ensiformis) (UniProt P02866). The assay can be described thus: ConA small-molecule binders, primary screen, artefact control for SMM control protein annotation, biochemical, small-molecule microarray, Alexa647 label, 635 nm (AID 1127).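 Note: z combines 667 nm emission intensity with signal-to-noise across three replicate slides.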 Particulars: ConA-A647 binding fluorescence, higher = more signal.
Assay [11] can be described thus: anti-His antibody binders, primary screen, artefact control for SMM control protein annotation, biochemical, small-molecule microarray, 635 nm fluorescence (AID 1128).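 Note: score merges feature fluorescence with signal-to-noise for each printed compound spot.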 Particulars: anti-His Alexa647 antibody binding, higher = more signal.
The test system of assay [12] is Human papillomavirus type 1a E7 protein (residues 1-88). In words: HPV1a E7 small-molecule binders, primary screen, biochemical, small-molecule microarray, residues 1-88, 635 nm (AID 1129). Particulars: small-molecule microarray binding, fluorescence 635 nm; higher = more signal.
In assay [13] the target is Focal adhesion kinase 1 (Homo sapiens) (UniProt Q05397). In words: small-molecule microarray binders of FAK, primary screen, biochemical, 635/667 nm fluorescence, BSA, DTT (AID 1130).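 Note: composite of spot emission at 667 nm and signal to noise over triplicate slides.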 Particulars: PTK2 binding, 635 nm fluorescence, higher = more signal.
Sequence of Focal adhesion kinase 1 (Homo sapiens) (Q05397 whole entry, looked up): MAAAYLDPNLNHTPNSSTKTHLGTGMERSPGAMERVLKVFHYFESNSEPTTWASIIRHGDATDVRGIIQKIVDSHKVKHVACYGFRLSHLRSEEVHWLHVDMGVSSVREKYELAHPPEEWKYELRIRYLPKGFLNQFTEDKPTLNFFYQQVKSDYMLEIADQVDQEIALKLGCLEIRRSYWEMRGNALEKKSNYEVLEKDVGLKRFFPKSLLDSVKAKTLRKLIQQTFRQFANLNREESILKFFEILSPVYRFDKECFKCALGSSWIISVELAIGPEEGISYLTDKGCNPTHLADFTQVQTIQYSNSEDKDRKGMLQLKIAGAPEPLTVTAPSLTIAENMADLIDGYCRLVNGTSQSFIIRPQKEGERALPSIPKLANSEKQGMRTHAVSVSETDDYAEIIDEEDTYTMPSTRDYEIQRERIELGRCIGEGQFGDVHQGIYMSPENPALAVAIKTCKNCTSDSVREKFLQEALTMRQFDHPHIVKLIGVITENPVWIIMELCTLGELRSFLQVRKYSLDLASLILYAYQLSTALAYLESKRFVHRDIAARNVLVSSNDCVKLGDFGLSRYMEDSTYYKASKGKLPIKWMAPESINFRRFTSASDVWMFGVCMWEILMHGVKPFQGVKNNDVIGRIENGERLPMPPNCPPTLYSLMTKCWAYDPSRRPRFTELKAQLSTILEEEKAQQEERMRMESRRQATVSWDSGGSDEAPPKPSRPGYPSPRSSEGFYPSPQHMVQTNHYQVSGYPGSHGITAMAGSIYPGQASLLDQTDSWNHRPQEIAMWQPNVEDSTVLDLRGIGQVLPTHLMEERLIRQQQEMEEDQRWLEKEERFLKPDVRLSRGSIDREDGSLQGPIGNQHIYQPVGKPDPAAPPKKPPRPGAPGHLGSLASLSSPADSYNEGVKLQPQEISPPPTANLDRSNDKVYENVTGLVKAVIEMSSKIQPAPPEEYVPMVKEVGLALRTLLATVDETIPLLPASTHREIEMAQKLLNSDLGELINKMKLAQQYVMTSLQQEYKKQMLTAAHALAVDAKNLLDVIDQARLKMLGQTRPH
Assay [14] concerns Fibrinogen (Alexa647-labelled). The assay can be described thus: fibrinogen binders on compound microarrays, profiling panel, artefact control for SMM control-protein annotation, biochemical, small-molecule microarray, 635/667 nm fluorescence (AID 1131).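 Note: z-score merges 667 nm fluorescence with per-spot signal-to-noise over triplicate slides.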 Particulars: fibrinogen-A647 binding fluorescence, higher = more signal.
In assay [15] the target is Follistatin (Homo sapiens) (UniProt P19883). In words: follistatin binders on small-molecule microarrays, primary screen, biochemical, small-molecule microarray, 635/667 nm fluorescence (AID 1132). Particulars: FST binding, 635 nm fluorescence, higher = more signal.
Sequence of Follistatin (Homo sapiens) (P19883 whole entry, looked up): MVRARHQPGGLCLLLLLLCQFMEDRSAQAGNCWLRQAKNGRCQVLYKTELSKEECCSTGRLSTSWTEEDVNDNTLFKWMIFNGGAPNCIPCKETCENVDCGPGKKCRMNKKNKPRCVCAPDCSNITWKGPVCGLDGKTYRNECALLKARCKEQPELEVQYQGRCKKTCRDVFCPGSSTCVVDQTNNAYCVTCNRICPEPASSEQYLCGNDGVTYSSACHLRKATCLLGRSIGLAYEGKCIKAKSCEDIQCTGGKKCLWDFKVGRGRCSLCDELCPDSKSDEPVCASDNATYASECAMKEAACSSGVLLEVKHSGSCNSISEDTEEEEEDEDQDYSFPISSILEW
Assay [16] deals with Fibroblast growth factor 2 (Homo sapiens) (UniProt P09038). In words: FGF2 binders on small-molecule microarrays, primary screen, biochemical, small-molecule microarray, 635/667 nm fluorescence (AID 1133). Particulars: small-molecule microarray binding, FGF2, fluorescence 635/667; higher = more signal.
Sequence of Fibroblast growth factor 2 (Homo sapiens) (P09038 whole entry, looked up): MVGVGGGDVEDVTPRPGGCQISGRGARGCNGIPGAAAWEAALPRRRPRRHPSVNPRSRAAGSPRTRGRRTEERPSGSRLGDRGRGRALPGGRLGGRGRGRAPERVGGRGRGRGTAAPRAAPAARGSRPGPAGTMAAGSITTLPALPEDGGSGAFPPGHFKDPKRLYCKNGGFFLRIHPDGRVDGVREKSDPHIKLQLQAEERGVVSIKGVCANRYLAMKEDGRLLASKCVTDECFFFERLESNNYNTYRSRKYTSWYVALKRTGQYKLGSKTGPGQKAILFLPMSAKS
The nature of assay [17]: mitochondrial membrane potential change in A549 cells, profiling panel, cell-based, JC-1 fluorescence, basal, 24 h, 100 nL (AID 1138).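 Note: A549 lung adenocarcinoma cells under basal conditions with no added stimulus; test concentration not given here.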 Particulars: higher = more signal.
Assay [18] relates to Lefty1. The assay can be described thus: Lefty1 binders on small-molecule microarrays, primary screen, biochemical, small-molecule microarray, 635/667 nm fluorescence (AID 1139). Particulars: small-molecule microarray binding, fluorescence 635/667; higher = more signal.
In assay [19] the test system is wheat germ agglutinin (Triticum aestivum), Alexa647-labelled. In words: wheat germ agglutinin binders on compound microarrays, profiling panel, artefact control for SMM control-protein annotation, biochemical, small-molecule microarray, 635/667 nm fluorescence (AID 1140).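 Note: score merges 667 nm feature emission with signal to noise over triplicate slides.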 Particulars: WGA-A647 binding, 635 nm fluorescence, higher = more signal.
In assay [20] the target is Luciferin 4-monooxygenase (Photinus pyralis) (UniProt P08659). The assay can be described thus: firefly luciferase enzyme inhibitors, primary screen, biochemical, luminescence, purified enzyme, 2006 set (AID 1141).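 Note: cell-free assay with purified firefly luciferase at 100 ng per well in PBS; test concentration not given here.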 Particulars: SteadyGlo luminescence, 30 min, higher = more signal, called active from +8 up or from −8 down.
Sequence of Luciferin 4-monooxygenase (Photinus pyralis) (P08659 whole entry, looked up): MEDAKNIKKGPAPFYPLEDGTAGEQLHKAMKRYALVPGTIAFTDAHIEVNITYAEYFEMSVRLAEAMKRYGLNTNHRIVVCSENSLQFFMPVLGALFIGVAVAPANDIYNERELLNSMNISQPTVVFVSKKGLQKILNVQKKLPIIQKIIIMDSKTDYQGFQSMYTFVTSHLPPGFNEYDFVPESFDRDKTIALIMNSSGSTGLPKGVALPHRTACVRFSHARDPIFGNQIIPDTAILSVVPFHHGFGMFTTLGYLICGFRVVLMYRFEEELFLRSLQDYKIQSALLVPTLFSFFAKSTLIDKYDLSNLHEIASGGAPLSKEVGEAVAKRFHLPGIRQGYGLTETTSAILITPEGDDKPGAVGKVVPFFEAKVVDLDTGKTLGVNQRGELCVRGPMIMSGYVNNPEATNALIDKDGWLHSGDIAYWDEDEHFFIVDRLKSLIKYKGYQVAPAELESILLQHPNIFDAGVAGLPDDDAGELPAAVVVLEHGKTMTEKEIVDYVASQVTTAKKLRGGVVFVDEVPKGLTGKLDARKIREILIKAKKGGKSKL

Sequence of Concanavalin-A (Canavalia ensiformis) (P02866 whole entry, looked up): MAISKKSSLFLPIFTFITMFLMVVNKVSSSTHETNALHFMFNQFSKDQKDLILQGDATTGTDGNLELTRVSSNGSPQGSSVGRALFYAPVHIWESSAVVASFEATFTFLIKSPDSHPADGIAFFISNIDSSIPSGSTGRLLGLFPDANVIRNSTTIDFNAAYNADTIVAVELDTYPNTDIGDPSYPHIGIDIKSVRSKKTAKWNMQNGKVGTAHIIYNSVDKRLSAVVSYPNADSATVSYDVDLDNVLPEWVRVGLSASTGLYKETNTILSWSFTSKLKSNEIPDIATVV

On to `COc1ccc([Si](C)(C)[C@@H]2[C@@H](CCn3cc([C@H](O)c4ccccc4)nn3)O[C@]3(C(=O)N(Cc4cccc(N5CCOC5=O)c4)c4ccccc43)[C@H]2C)cc1`, for which the composite z-score in assay [1] was -0.424; in assay [3], -0.259; in assay [4], -0.175; in assay [5], -0.208; in assay [6] it was -0.359; in [7] it was -0.0364. The composite z-score in assay [8] was -0.217; in [9] it was -1.14; in assay [10] it was -0.348; in [11], -1.11; in assay [12] it was -0.576; in assay [13], -0.753. In addition, the composite z-score in assay [14] is -1.23; in assay [15], -1.68; in assay [16], -0.977; in assay [18] it was -1.31; in assay [19], -0.452. Besides, the composite Z-score in [2] was 0.25 (inactive). Besides, the z-score is 2.14 in [17] and -1.5 (inactive) in assay [20].

As to `C=CCNC(=O)[C@H]1[C@@H]2C(=O)O[C@@H](c3ccccc3)[C@@H](c3ccccc3)N2[C@@H](c2ccc(O)cc2)[C@]12C(=O)N(C(=O)OCCOC)c1ccc(C#CCCO)cc12`, the composite z-score in [1] is 0.534; in [3] it was -0.155; in assay [4], -0.0942; in assay [5] it was 0.701; in assay [6], 2.1; in [7], 0.881. Further, the composite z-score in assay [8] was 1.08; in assay [9], -0.445; in assay [10], 0.903; in assay [11], 1.03; in assay [12], -0.0757; in [13], 0.38. Besides, the composite z-score in assay [14] is 0.288; in assay [15], 0.448; in assay [16] it was 0.748; in assay [18] it was -0.0874; in assay [19] it was -0.163. Also, in [2], the composite Z-score was -0.228 (inactive). The z-score is 0.956 in [17] and -0.923 (inactive) in [20].

Consider `O=C1C2C=CC(C(O)c3ccc(F)cc3)N(Nc3ccccc3)C2C(=O)N1c1ccccc1` (stereo not given), for which the composite z-score in assay [1] was 0.843; in [3], 0.189; in [4] it was 0.0449; in assay [5], 0.734; in [6], 2.88; in [7] it was -0.364. In addition, the composite z-score in assay [8] is 0.654; in [9], -0.527; in assay [10] it was -0.398; in assay [11], 1.33; in assay [12], 1.22; in assay [13], 0.734. Also, the composite z-score was 0.266 in assay [14]; -0.143 in assay [15]; -0.762 in assay [16]; -0.233 in assay [18]; 0.684 in assay [19]. In assay [2], the composite Z-score was 0.121 (inactive). Further, the values for the z-score in assay [17] and in assay [20] were -0.101 and 0.165 (inactive), respectively.

`COc1cccc(C(=O)O[C@H]2CC[C@]3(C)C4=C(CCC3C2(C)C)[C@]2(C)CC[C@H]([C@H](C)CCCC(C)C)[C@@]2(C)CC4)c1` (stereo not given in full): the composite z-score in [1] was 0.111; in assay [3], -0.0414; in assay [4] it was -0.132; in [5] it was 0.202; in assay [6], 0.279; in assay [7] it was -0.147. Moreover, the composite z-score in assay [8] was 0.166; in assay [9], 0.585; in assay [10], 0.254; in assay [11] it was 0.0291; in assay [12], 0.386; in assay [13] it was -0.404. For the same compound, the composite z-score in assay [14] is -0.133; in [15], 0.649; in assay [16], 0.281; in assay [18], 0.24; in assay [19], 0.258. Further, the composite Z-score in [2] is -0.424 (inactive). In addition, the z-score in assay [17] is 0.434; in [20] it was -0.843 (inactive).
